This is part of a sample that, as a whole, favours compounds with a hit. Of some 83,000 tested, about 20% had one in any assay.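 Single-dose data. Exposure time 48 hours. Values below 10 considered active.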 Unmarked numbers belong to inactive results. Activity calls are given as the source filed them.

Assay in all cases: NCI-60 one-dose screen, 48 h (100 = growth as untreated, 0 = no growth, -100 = all killed)
What all share (conditions): 10 µM unless noted

Test [1] concerns RPMI-8226 leukemia.
The subject of test [2] is OVCAR-8 ovarian.
Test [3] concerns OVCAR-5 ovarian.
Test [4] has as its system OVCAR-4 ovarian.
Test [5] has as its system SK-OV-3 ovarian.
Test [6] concerns IGROV1 ovarian.
The subject of test [7] is OVCAR-3 ovarian.
The test system of test [8] is HS 578T breast.
Test [9] has as its system NCI/ADR-RES ovarian.

With `CC(=O)Oc1cccc(S(=O)(=O)n2cc(C(=O)C(=O)Nc3ccncc3)c3ccccc32)c1`, the growth in test [1] is 65.2%; in test [2], 89.7%; in test [3], 90.8%; in [4], 78%; in [5] it was 92.5%; in test [6], 84.7%. In addition, the growth in [7] is 101%; in [8] it was 98.5%; in test [9], 80.2%.

Consider `CN(C)CC(C(=O)c1ccccc1)c1ccccc1` (configuration not stated), for which the growth in test [1] was -34.4% (active); in test [2] it was 9.37% (active); in test [3], 59.3%; in test [4], 43.1%; in test [5], 88.4%; in test [6], 48.6%. For the same compound, the growth in test [7] is -92.6% (active); in [8] it was 60.5%; in test [9] it was 17.1%.

Take `O=C(Nc1cccc(-n2cc(-c3ccncc3)c(-c3ccc(Cl)c(O)c3)n2)c1)Nc1cccc(C(F)(F)F)c1`: the growth was 1.63% (active) in [1]; 10.6% in test [2]; 62.4% in test [3]; 41.5% in [4]; 21.2% in test [5]; 28.6% in test [6]. Also, the growth in test [7] was 0.81% (active); in [8], 29.4%; in test [9], 24.9%.

Consider `Fc1ccc(Nc2ncnc3ccc(-c4cnc5[nH]ccc5c4)cc23)cc1Cl`, for which the growth was -17.9% (active) in test [1]; -28% (active) in test [2]; 8.66% (active) in [3]; -61% (active) in [4]; 15.3% in [5]; -37.8% (active) in test [6]. In addition, the growth in test [7] is -73.7% (active); in test [8], -12.6% (active); in [9] it was 14%.

As for `C=COC(=O)CCCCCCCCC`, the growth in test [1] was 100%; in test [2] it was 101%; in test [3], 111%; in [4], 109%; in [5] it was 111%; in test [6], 97.1%. For the same compound, the values for the growth in [7], in test [8] and in [9] were 120%, 102% and 103%, respectively.

As to `COc1ccc(/C=C/c2c(C(C)=O)c(C)nc3ccccc23)cc1`, the growth in [1] was 60.2%; in test [2], 85.2%; in [3] it was 77%; in test [4], 70.1%; in test [5] it was 80.8%; in [6], 76.7%. The growth in test [7] is 97.6%; in test [8] it was 106%; in [9] it was 86.6%.

Take `O=S(=O)(NCCNc1nccc(-c2c(-c3cccc(O)c3)nc3sccn23)n1)c1ccc(F)cc1`: the growth in test [1] is 76.2%; in [2], 67.6%; in [3], 107%; in [4] it was 103%; in [5], 85.9%; in [6], 63.7%. For the same compound, the growth in test [7] was 86.8%; in test [8], 83%; in [9], 97.9%.

As for `Cn1c(=O)c2[nH]c(C3CC=CCC3)nc2n(C)c1=O` (configuration not stated), the growth in [1] is 101%; in test [2], 106%; in test [3], 94.7%; in test [4] it was 111%; in test [5], 99.1%; in test [6], 111%. Besides, the growth in [7] is 105%; in test [8], 97.7%; in test [9] it was 112%.

As for `Clc1ccc(-c2nc3ccccc3s2)cc1Cl`, the growth is 104% in test [1]; 98.9% in [2]; 103% in test [3]; 81.3% in test [4]; 108% in test [5]; 75% in test [6]. For the same compound, the figures for the growth in test [7], in [8] and in test [9] were 92.7%, 104% and 98.1%, respectively.

In the case of `O=C1/C(=C/c2ccc(Cl)cc2)CN(Cc2cn(CCNc3ccnc4cc(Cl)ccc34)nn2)C/C1=C\c1ccc(Cl)cc1`, the growth in test [1] is -22% (active); in test [2], -59.5% (active); in test [3], -94.9% (active); in [4], -4.44% (active); in [5], -95.5% (active); in test [6], -75.7% (active). Also, the growth in test [7] was -100% (active); in test [8], -19.8% (active); in test [9], -26.6% (active).

For `COC(OC)c1ccccc1`, the growth was 121% in [1]; 98.9% in [2]; 107% in [3]; 110% in test [4]; 99.2% in test [5]; 101% in test [6]. Also, the growth in test [7] is 106%; in [8], 99.2%; in test [9], 99.4%.

Take `O=C(Nc1cccc(-n2cc(-c3ccncc3)c(-c3ccc(Cl)c(O)c3)n2)c1)Nc1ccc(Cl)c(C(F)(F)F)c1`: the growth in test [1] is -10.5% (active); in test [2], -41.8% (active); in test [3], 23.3%; in [4] it was -3.42% (active); in [5] it was 7.47% (active); in test [6] it was 10.4%. The growth in test [7] was -43% (active); in test [8], -7.39% (active); in [9], -16.9% (active).

Regarding `COc1cccc(CC(C)=C(c2ccc(OCCN3CCCCC3)cc2)c2ccc(OCCN3CCCCC3)cc2)c1`, the growth in [1] was -45.8% (active); in test [2], -50.3% (active); in test [3], 24%; in test [4] it was -49% (active); in [5], 76.9%; in [6], -10.5% (active). Besides, the growth in test [7] is -40.7% (active); in test [8], -50% (active); in [9], -13.3% (active).

Turning to `NC(N)=Nc1nc2ccccc2o1`, the growth in test [1] is 58.2%; in test [2], 110%; in [3] it was 110%; in test [4], 110%; in test [5] it was 107%; in [6] it was 102%. Moreover, the growth in test [9] was 95.1%.

On to `CN(C)c1cccc2c(S(=O)(=O)/N=C(\N)Nc3nc4ccccc4s3)cccc12`, for which the growth in [1] is 62%; in test [2], 70.6%; in [3], 84.2%; in test [4], 82.4%; in test [5], 46.6%; in [6], 51.7%. Moreover, the growth was 8.44% (active) in [7], 68% in test [8] and 48% in test [9].

In the case of `COc1cc(-c2nn(-c3cccc(NC(=O)c4ccccc4)c3)cc2-c2ccncc2)ccc1Cl`, the growth is 9.39% (active) in [1]; 19.6% in test [2]; 66.4% in test [3]; 46.5% in test [4]; 42.1% in [5]; 47.4% in test [6]. The growth is 0.0228% (active) in test [7], -1.34% (active) in [8] and 0.342% (active) in [9].
